# Laboratory results: PubChem BioAssay (NCI)
# This is part of a sample that, as a whole, favours compounds with a hit. Of some 83,000 tested, about 20% had one in any assay.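 Activity criterion: percent growth below 10, measured after cells in 96-well plates were exposed to a single compound concentration for 48 hours.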 A number with no mark means an inactive call. Calls of active or inactive are those of the source.
# Test system: A549/ATCC NSCLC
# Assay: NCI-60 one-dose screen, 48 h (100 = growth as untreated, 0 = no growth, -100 = all killed)
# Settings: 10 µM unless noted
# Method: Growth inhibition of the A549/ATCC human Non-Small Cell Lung tumor cell line is measured as a screen for anti-cancer activity. Cells are grown in 96 well plates and exposed to the test compound for 48 hours. Compounds are tested at a single concentration, which is 10^-5 M for most compounds. The reported endpoint is percent growth (GI% or GIPRCNT), where numbers from 0 - 100% represent growth inhibition, and numbers from -100% - 0 represent cell death. For example, a value of 40 represents 60% growth inhibition. A value of 0 means no net growth occurred over the course of the experiment. A value of -40 indicates 40% of cells at the beginning of the experiment died by the end of the experiment. A value of -100 means all cells are dead at the end of the experiment.
# NCI-60 Human Tumor Cell Lines Screen was performed using the standard one-dose NCI protocol, which is described in more detail at https://dtp.cancer.gov/discovery_development/nci-60/default.htm.
# Compounds with GIPRCNT values below 10 were considered active. Activity score was based on GIPRCNT using the following formula: […]
# Score is 0 for GIPRCNT values of 100 or above, 50 for GIPRCNT values of 0, and 100 for GIPRCNT values of -100.
row,SMILES,growth
1,Cn1c(C(N)=O)cc2c1-c1nc(NC3CCCCC3)ncc1CCC2,92.2%
2,Cc1ccc(C2=NN(c3ccc(S(=O)(=O)NC(=O)NCc4ccccc4)cc3)C(c3ccc(N(C)C)cc3)C2)c(C)c1 (stereo not given),22.1%
3,Clc1ccc([I+]c2ccc(Cl)cc2Cl)c(Cl)c1,76%
4,COc1ccc(S(=O)(=O)NCCNc2nccc(-c3c(-c4ccccc4)nc4sccn34)n2)cc1,18.4%
5,COc1ccc(C2CC(=O)Nc3c2c(C)nn3-c2nc3ccccc3[nH]2)cc1OC (stereo not given),61.1%
6,Nc1nn2cc(-c3ccc(Cl)s3)nc2c2ccccc12,83.9%
7,CCn1cc(C(=O)O)c(=O)c2cc(F)c(N3CCN(S(=O)(=O)c4ccc(OC)c(OC)c4)CC3)cc21,105%
8,COc1ccc(-n2c(C)cc(-c3ccccc3)c2C)cc1,40.7%
9,N#Cc1c(NC(=O)c2ccc([N+](=O)[O-])o2)[n+]([O-])c2cc(F)c(F)cc2[n+]1[O-],116%
10,COc1cc(Cn2c(-c3nonc3N)nc3ccccc32)ccc1C,24.2%
11,CCCCCCCCCCn1cc[n+](C)c1,32.6%
12,COc1cccc(-c2nc3sccn3c2-c2ccnc(NCCCNS(=O)(=O)c3ccccc3)n2)c1,51.8%
13,C#CCN1C(=O)/C(=c2\sc3n(c2=O)C2C(NN=3)N(CC)C(=O)N2CC)c2ccccc21 (stereo not given),23.3%
14,Cc1ccc(OCCn2c(C)nn(-c3ccc(Cl)cc3)c2=O)cc1,100%
15,COc1cc(NCCN=C(N)NC(N)=NC(C)C)c2ncccc2c1,91.4%
16,C=C1C(=O)O[C@H]2[C@H]1CC/C(Cn1cc(-c3ccccc3C(F)(F)F)nn1)=C\CC[C@@]1(C)O[C@@H]21,42.9%
17,CCCCCc1c(C)[nH]c(/C=c2\[nH]/c(=C3/C=c4ccccc4=N3)cc2OC)c1C,-21.8% (active)
18,Oc1ccc(N=Cc2ccccc2)cc1,103%
19,CCc1cccc(C)c1NC(=O)c1sc2nc3c(cc2c1N)C(=O)CCC3,22.9%
20,Cc1ccc2c(c1)C(C)Cc1c(ncnc1-n1cnc3ccccc31)N2C (stereo not given),31%

row,SMILES,growth
1,COc1ccc(C2SCC(=O)N2NC(=O)c2ccc(NC(=O)c3ccccn3)cc2)cc1OC (stereo not given),91.7%
2,CCN1C(=O)/C(=c2\sc3n(c2=O)C2C(NN=3)N(CC)C(=S)N2CC)c2ccccc21 (stereo not given),106%
3,O=S(=O)(NCCNc1cc(-c2cn(-c3ccccc3)nc2-c2ccccc2)ccn1)c1ccc(F)cc1,77.6%
4,CCCCCCCCCCCCOB(OCCCCCCCCCCCC)OCCCCCCCCCCCC,97.8%
5,CCNC(=O)CCCCC(=O)c1c(C)[nH]c(/C=C2\N=C(c3ccc[nH]3)C=C2OC)c1C,9.45% (active)
6,CC(=O)Nc1ccc(S(=O)(=O)N2C(=O)CCC2C(=O)Nc2ccccc2)cc1 (stereo not given),21.3%
7,CN=S(=O)(NC(=O)c1ccc(Cl)cc1Cl)c1ccc(Br)s1 (stereo not given),89.5%
8,COc1ccc(-c2nc3sccn3c2-c2ccnc(NCCNS(=O)(=O)c3ccc(C(F)(F)F)cc3)n2)cc1,18.9%
9,NCCSC(c1ccccc1)(c1ccccc1)c1ccccc1,19.9%
10,Cc1ccc(Cn2c(-c3cccs3)nc3ccccc32)cc1,74.2%
11,NC(=O)c1cccc(N2Cc3ccccc3OC3=C2C(=O)c2c(O)ccc(O)c2C3=O)c1,24.7%
12,COc1cc2nc(SCc3cc(OC)c(OC)c(OC)c3)n(Cc3ccccc3)c(=O)c2cc1OC,36.9%
13,Cc1cc(C)c2c(=O)[nH]c(SCC(=O)Nc3cccc(S(=O)(=O)N(C)C)c3)nc2n1,95%
14,O=S(=O)(NCCCNc1nccc(-c2c(-c3ccccc3)nc3sccn23)n1)c1ccc(F)cc1,43.6%
15,Cc1ccc(S(=O)(=O)OC2COCOC2C(OS(=O)(=O)c2ccc(C)cc2)C2OCOCC2OS(=O)(=O)c2ccc(C)cc2)cc1 (stereo not given),93.6%
16,CCCCCC/C=C\CCCCCCCCOc1ccc(CCOP(=O)(O)OCC[N+](C)(C)C)cc1,79%
17,COc1ccc(OC)c(C(=O)c2oc3ccc(Br)cc3c2N)c1,12.2%
18,CC(=O)Nc1ccc(S(=O)(=O)N2C(=O)CCC2C(=O)Nc2ccc(Br)cc2)cc1 (stereo not given),22.3%
19,CC/C=C\C[C@H](O)C/C=C1/C(=O)C(Cl)=C[C@@H]1C/C=C\CCCC(=O)O,100%
20,C=C1C(=O)O[C@H]2[C@H](O)[C@@H](C)CCC/C(C)=C/CC[C@@]3(C)O[C@@H]3C[C@@H]12,80.7%
